Values without a mark were called inactive.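 How the source made its calls: active = AUC reduced over 20% with Padj below 0.05 in at least 2 of 3 replicates; inactive = otherwise.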
How the values were obtained:
Assay in all cases: growth AUC relative to DMSO control (median of replicates) (fraction); higher = more growth (less inhibition), active = hit call of the paper
Conditions in all cases: 20 µM; 24 h
Akkermansia muciniphila = test system: Akkermansia muciniphila
Method in brief: (§1)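 Each value is the median of three biological replicates, grown on separate days, of a gut bacterial monoculture incubated anaerobically at 37 °C in mGAM with 20 µM compound (1% DMSO). Cultures started at OD600 0.05 and were read at OD600 hourly for 24 h, with the minimum OD set to 0. Area under the growth curve was normalised to the plate median of solvent-only wells, or to row and column medians on the industrial chemical plate.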

Bacteroides caccae = test system: Bacteroides caccae
Method in brief: as §1

Bacteroides clarus = test system: Bacteroides clarus
Method in brief: as §1

Bacteroides dorei = test system: Bacteroides dorei
Method in brief: as §1

Bacteroides stercoris = test system: Bacteroides stercoris
Method in brief: as §1

[1] = test system: Bacteroides thetaiotaomicron
Method in brief: as §1

Bacteroides uniformis = test system: Bacteroides uniformis
Method in brief: as §1

[2] = test system: Bifidobacterium longum subsp. longum
Method in brief: as §1

Clostridium difficile = test system: Clostridium difficile
Method in brief: as §1

Collinsella aerofaciens = test system: Collinsella aerofaciens
Method in brief: as §1

Coprococcus comes = test system: Coprococcus comes
Method in brief: as §1

Escherichia coli ED1a = test system: Escherichia coli ED1a
Method in brief: as §1

Escherichia coli IAI1 = test system: Escherichia coli IAI1
Method in brief: as §1

Eubacterium rectale = test system: Eubacterium rectale
Method in brief: as §1

[3] = test system: Fusobacterium nucleatum subsp. animalis
Method in brief: as §1

Lactobacillus gasseri = test system: Lactobacillus gasseri
Method in brief: as §1

Lactobacillus paracasei = test system: Lactobacillus paracasei
Method in brief: as §1

Odoribacter splanchnicus = test system: Odoribacter splanchnicus
Method in brief: as §1

[4] = test system: Parabacteroides distasonis
Method in brief: as §1

Parabacteroides merdae = test system: Parabacteroides merdae
Method in brief: as §1

SMILES	growth AUC (Akkermansia muciniphila)	growth AUC (Bacteroides caccae)	growth AUC (Bacteroides clarus)	growth AUC (Bacteroides dorei)	growth AUC (Bacteroides stercoris)	growth AUC [1]	growth AUC (Bacteroides uniformis)	growth AUC [2]	growth AUC (Clostridium difficile)	growth AUC (Collinsella aerofaciens)	growth AUC (Coprococcus comes)	growth AUC (Escherichia coli ED1a)	growth AUC (Escherichia coli IAI1)	growth AUC (Eubacterium rectale)	growth AUC [3]	growth AUC (Lactobacillus gasseri)	growth AUC (Lactobacillus paracasei)	growth AUC (Odoribacter splanchnicus)	growth AUC [4]	growth AUC (Parabacteroides merdae)
CCNc1nc(NC(C)C)nc(SC)n1	0.916	0.959	0.997	0.976	1.19	0.985	1	0.988	0.999	0.983	1.01	0.974	0.989	1	1.13	0.987	0.992	0.999	1.01	1.04
COP(=O)(OC)O/C(=C\Cl)c1ccc(Cl)cc1Cl	1.11	0.975	1.02	1.03	1.02	0.969	1.01	1.02	0.97	0.997	1.06	1.01	1	1.09	1.09	0.97	1.02	1.02	0.957	1.01
O=C(Nc1ccccc1)c1ccccc1I	0.823	1.03	1	0.994	1.05	1.01	0.975	1.03	1.08	1.07	1.05	1.04	1	0.97	1.04	1.09	0.96	0.989	0.991	1.01
O=C(O)C(F)(F)C(F)(F)C(F)(F)C(F)(F)C(F)(F)C(F)(F)C(F)(F)C(F)(F)C(F)(F)F	0.991	0.977	0.933	1.01	0.998	1.1	1.02	0.939	0.968	0.984	0.991	1.01	1.01	0.892	1.01	1.01	1.03	0.993	0.913	0.97
CCOC(=O)CCN(Cc1ccccc1)SN(C)C(=O)O/N=C(/C)SC	0.948	0.993	0.979	1.04	1.09	0.991	1.09	1.03	1.01	1.02	0.985	0.995	0.988	1.08	0.837	0.909	1.02	1.08	1.02	0.99
CC(=O)O.NC(N)=NCCCCCCCCNCCCCCCCCN=C(N)N	0.836	0.279 (active)	0.442 (active)	0.638 (active)	0.186 (active)	0.0333 (active)	0.115 (active)	0.136 (active)	0.984	0.618 (active)	0.64 (active)	1	0.928	0.0294 (active)	0.871	0.874	0.961	0.0478 (active)	0.132 (active)	0.0209 (active)
CNC(=S)S	1.07	1.01	1.04	0.996	1.08	1.02	1	1.37	0.999	0.996	1.03	1.02	1.02	1.03	1.08	1.02	1.1	1.05	1.03	1.05
CC(C)N(C)S(=O)(=O)NC(=O)c1cc(-n2c(=O)cc(C(F)(F)F)n(C)c2=O)c(F)cc1Cl	0.916	1.02	0.989	1	1.09	0.951	0.94	1	0.976	1.04	1.03	1.02	1	1.01	0.98	1.02	1.04	0.99	1.08	1
CCN(CC)C(=O)SCc1ccc(Cl)cc1	0.879	0.98	0.954	0.978	1.12	0.91	0.973	0.948	1.02	0.948	0.966	1.01	1.01	0.921	0.957	1.08	0.879	0.937	0.943	0.972
CO/N=C(/C(=O)OC)c1ccccc1CO/N=C(\C)c1cccc(C(F)(F)F)c1	0.96	0.937	0.897	1.02	0.993	0.956	0.994	0.975	1.09	0.993	0.976	0.978	0.985	0.973	0.953	1.1	0.831	1.01	0.887	0.901
CCOC(=O)C(Cl)Cc1cc(-n2nc(C)n(C(F)F)c2=O)c(F)cc1Cl (stereo not given)	0.963	0.991	0.927	0.967	0.996	0.926	0.936	1.02	0.981	0.972	0.963	0.986	0.941	0.794	0.987	1.01	0.966	0.988	0.963	0.925
CCN(CC)C(=O)/C(Cl)=C(/C)OP(=O)(OC)OC	1.19	1	0.975	0.921	0.977	0.958	0.979	1.02	0.94	0.967	0.978	0.942	0.953	1.08	1	0.886	0.969	0.935	0.888	0.978
CCOP(=S)(OCC)SCS(=O)C(C)(C)C (stereo not given)	0.905	0.997	1.02	0.944	1.08	1.02	0.989	1.02	1	0.987	1.05	1.04	1.01	1.01	1.07	0.959	0.754	1.04	1.01	1.01
O=S1(=O)OCC2C(CO1)C1(Cl)C(Cl)=C(Cl)C2(Cl)C1(Cl)Cl (stereo not given)	1.39	0.997	0.945	0.962	0.765	0.984	0.914	1.11	1	0.993	1.01	0.991	1	1.01	0.935	0.919	1.02	1.02	1.09	0.955
CC1(C)[C@H](C(=O)O[C@H](C#N)c2cccc(Oc3ccccc3)c2)[C@@H]1/C=C\C(=O)OC(C(F)(F)F)C(F)(F)F	0.955	1.01	0.976	1.02	0.92	1.03	1.01	0.931	1.03	1.07	1.03	1.01	1.1	0.984	0.986	1.12	0.984	1.03	0.994	1.01
CCOP(=O)(NC(C)C)Oc1ccc(S(C)=O)c(C)c1 (stereo not given)	1.01	0.999	1.04	1.04	1.02	0.997	1.02	1.06	1.08	1	1.04	1.03	1.04	1.05	1.09	1.07	0.975	1.01	1.13	1.05
CCOP(=S)(OCC)Oc1ccc([N+](=O)[O-])cc1	1.09	0.963	1	1.02	1.05	0.972	0.959	1.03	1	1.03	0.997	1	0.979	1.09	1.11	0.98	1.04	1.02	0.964	0.994
O=S(=O)(c1ccc(O)cc1)c1ccc(O)cc1	0.921	0.97	1	1.01	0.977	0.996	0.987	0.949	0.997	0.976	0.974	1.05	1.02	0.972	0.977	0.963	0.953	0.914	0.878	0.974
CCOP(=O)(Sc1ccccc1)Sc1ccccc1	1.16	0.985	0.895	0.927	0.795	0.932	0.881	1.02	0.984	1.03	1.02	0.995	0.982	1.13	1.08	0.957	0.953	0.965	0.649 (active)	0.934
CO/C=C(/C(=O)OC)c1ccccc1COc1cccc(C(F)(F)F)n1	0.949	0.984	0.945	0.995	0.91	0.936	0.927	0.983	1.01	0.978	0.993	0.989	0.997	0.937	0.948	0.975	1.02	0.964	0.558 (active)	0.924
COP(=S)(NC(C)C)Oc1ccccc1C(=O)OC(C)C (stereo not given)	1.07	0.991	0.93	0.942	1.04	0.907	0.872	1.02	1.01	1.01	1.03	1.02	0.988	0.92	1.08	0.984	0.962	1.07	0.53 (active)	0.931
CCS(=O)(=O)c1nc2ccccn2c1S(=O)(=O)NC(=O)Nc1nc(OC)cc(OC)n1	1.1	1.02	1.02	0.993	1	0.995	0.989	0.928	1.01	0.983	1.04	0.99	1.01	0.999	0.977	0.88	1.01	1.05	1.02	1.02
CCCCC(O)(Cn1cncn1)c1ccc(Cl)cc1Cl (stereo not given)	0.965	0.944	0.96	0.97	1.22	0.92	0.971	1.02	0.92	1	0.946	0.987	0.996	0.783 (active)	1.04	0.952	0.936	0.894	1.01	0.931
